Drawing on PubChem BioAssay (Tox21), this text covers Potency for 11 molecules.

Results filed as inconclusive are left out. The source made the active and inactive calls. Unless noted, the call rests on the fitted dose curve; in most records, active means well fitted curve in the direction sought with a large enough effect in the repeat runs; inconclusive means weak or mixed curves; inactive means no such curve, though single readings can be large; an effect the other way counts as inactive or inconclusive.

Experiment [1] is described as follows: qHTS assay to identify small molecule antagonists of the estrogen related receptor (ERR) signaling pathway (AID 1224819; further: nearly all actives have a fitted effect of over 50% in size; further: potency means the concentration at half of the fitted maximal effect). In short, it runs like this: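 ERR reporter cell line (NTP) plated at 2,000 cells/well, settled 6 h at 37C/5% CO2, then exposed to LOPAC compounds for 18 h at 37C. One-Glo luciferase luminescence read after 30 min at room temperature.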
For orientation: Quantitative high-throughput screening tests each substance at several concentrations.

Experiment [2] in a line: qHTS assay to identify small molecule agonists of the estrogen related receptor signaling pathway with the pleiotropic PPARgamma coactivator (PGC) (AID 1224823). In short, it runs like this:
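Cell-based luciferase assay in the NTP-supplied PGC/ERR line, 2,000 cells/well; 18 h compound exposure at 37 C, luminescence after One-Glo.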

A short description of experiment [3]: qHTS assay to identify small molecule agonists of the estrogen related receptor (ERR) signaling pathway (AID 1224820). In short, it runs like this:
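Quantitative HTS of the LOPAC library used NTP ERR reporter cells treated 18 h at 37 C. Signal is luminescence after One-Glo addition and a 30 min room-temperature incubation.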

Experiment [4] concerns estrogen-related receptor alpha (ERRalpha) with PGC-1alpha coactivator, human. Kind of experiment: qHTS assay to identify small molecule antagonists of the estrogen related receptor signaling pathway with the pleiotropic PPARgamma coactivator (PGC) (AID 1224821; calls by dose curve; further: nearly all actives have a fitted effect of over 50% in size; further: potency means the concentration at half of the fitted maximal effect). In outline:
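Quantitative HTS for antagonism: PGC/ERR cells received compounds after 6 h attachment and were incubated 18 h at 37 C, with luminescence (One-Glo) as the endpoint.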

Experiment [5] can be described thus: qHTS assay to identify small molecule antagonists of the estrogen related receptor signaling pathway with the pleiotropic PPARgamma coactivator (PGC) cell viability counter screen (AID 1224822; further: potency means the concentration at half of the fitted maximal effect;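 further: viability read after 17.5 h compound exposure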). In short, it runs like this: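 PGC/ERR cells rested 6 h, then compound-treated 17.5 h at 37 C. CellTiter-Fluor added for 30 min at 37 C, viability measured by fluorescence intensity.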

In experiment [6] the target is Luciferin 4-monooxygenase (Photinus pyralis) (UniProt P08659). Kind of experiment: qHTS assay to identify small molecule inhibitors of firefly luciferase (AID 1224835). Further: potency means the concentration at half of the fitted maximal effect; nearly all actives have a fitted effect of over 25% in size. In outline: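 Quantitative HTS format; KM concentrations of both substrates. Purified P. pyralis FLuc activity quantified from luminescence images.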
Sequence of Luciferin 4-monooxygenase (Photinus pyralis) (P08659 whole entry, looked up): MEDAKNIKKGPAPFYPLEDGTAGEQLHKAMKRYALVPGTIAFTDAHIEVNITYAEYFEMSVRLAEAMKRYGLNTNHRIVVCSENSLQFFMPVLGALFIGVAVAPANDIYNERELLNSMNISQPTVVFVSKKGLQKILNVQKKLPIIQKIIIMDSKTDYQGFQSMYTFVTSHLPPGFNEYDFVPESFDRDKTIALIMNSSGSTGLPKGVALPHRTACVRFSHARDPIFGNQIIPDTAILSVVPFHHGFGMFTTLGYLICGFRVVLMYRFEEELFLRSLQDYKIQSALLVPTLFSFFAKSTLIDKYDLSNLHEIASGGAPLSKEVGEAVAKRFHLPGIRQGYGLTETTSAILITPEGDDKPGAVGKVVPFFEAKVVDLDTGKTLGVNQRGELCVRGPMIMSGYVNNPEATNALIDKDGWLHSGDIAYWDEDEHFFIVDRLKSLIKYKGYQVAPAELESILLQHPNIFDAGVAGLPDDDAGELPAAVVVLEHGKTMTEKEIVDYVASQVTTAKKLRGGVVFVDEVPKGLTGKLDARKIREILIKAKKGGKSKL

In the case of `CCN(c1nc(N)c(C(=O)N=C(N)N)nc1Cl)C(C)C`, the Potency in experiment [1] was 9.81 µM (active). In experiment [2], the Potency entry was “inactive”.
The like results for `C=C1C(=O)O[C@@H]2[C@H]3O[C@]3(C)CCC=C(C)CC[C@@H]12` were, in that order, “inactive” and “inactive”.
As for `NC(=NCc1ccccc1)NC(=O)c1nc(Cl)c(N)nc1N`, the Potency entry in experiment [3], in experiment [4] and in experiment [2] was “inactive” throughout.
On to `NS(=O)(=O)C#Cc1ccccc1`, for which the Potency entry in experiment [3] and in experiment [2] was “inactive” each time.
Consider `CC(=O)/C=C1\C(=O)N(C)c2ccccc21`, for which the Potency in experiment [4] was 28.7 µM (active). In experiment [2], the Potency entry is “inactive”.
For the molecule `COc1ccccc1N1CCN(CCCCNC(=O)c2ccc3ccccc3c2)CC1`, the Potency entry in experiment [3] and in experiment [2] was “inactive” each time.
On to `O=C1Nc2ccc(I)cc2/C1=C/c1cc(Br)c(O)c(Br)c1`, for which the Potency result in experiment [3], in experiment [4], in experiment [5] and in experiment [2] was “inactive” each time.
`O=C1NC(=O)c2c1c(-c1ccccc1)cc1[nH]c3ccc(O)cc3c21`: the Potency entry in experiment [3], in experiment [4] and in experiment [2] was “inactive” throughout.
For the molecule `Nc1ccc(N)c([N+](=O)[O-])c1`, the Potency in experiment [6] is 35.6 µM (active).
Consider `CCN(CC)CC#CCOC(=O)C(O)(c1ccccc1)C1CCCCC1` (stereo unspecified), for which the Potency entry in experiment [2] was “inactive”.
Take `CCCCN(CC)c1nc(C)nc2c1c(C)cn2-c1c(C)cc(C)cc1C`: the Potency result in experiment [3] and in experiment [2] was “inactive” in each case. In addition, the Potency is 12.8 µM (active) in experiment [4] and 16.8 µM (active) in experiment [5].
